Data as given in PubChem BioAssay AID504534 (National Center for Advancing Translational Sciences (NCATS), 2011).
Inconclusive results are not listed. Entries that show only a call come without a potency. The source made the active and inactive calls. The call rests on the fitted dose curve; in most records, active means well fitted curve in the direction sought with a large enough effect; inconclusive means small, poorly fitted or top-dose-only effect, or another doubt; inactive means no such curve, though single readings can be large or run the other way.

Test: Secondary Assay for Inhibitors of Human Cdc-like kinase 4 (Clk4): HEK-293 Cell Viability Assay;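 further: cytotoxic hits lower the ATP light signal so activity reflects loss of viability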
Settings: HEK-293 viability, ATP luminescence (CellTiter-Glo), 24/48 h; series mostly up to 46.1 µM
Description: NIH Molecular Libraries Probe Production Centers Network [MLPCN] NIH Chemical Genomics Center [NCGC] MLPCN Grant: 1R03MH084827-01 Assay Submitter (PI): Tom Misteli NCGC Assay Overview: Cytotoxicity of the active compounds in the Clk4 screens was assessed using the CellTiter-Glo Luminescent Cell Viability Assay kit (Promega, USA) in the HEK-293 (ATCC) cell line. CellTiter-Glo measures the intracellular ATP present in metabolically active cells using Ultra-Glo as the luciferase to detect ATP levels. In brief, the luciferase in the buffer catalyzes the oxidation of luciferin to oxyluciferin and light which is dependent on ATP. […] Wells treated with various concentrations of cycloheximide (Sigma) and DMSO, and wells with media alone were used as positive and negative controls, respectively. […] [1] http://www.promega.com/tbs/tb288/tb288.pdf
NCGC Assay Protocol Summary: HEK-293 cells were grown in a flask up to 80% confluence. Cells were trypsinized, washed, and resuspended in MEM Eagle + 10% FBS + 1% pen-strep media at a concentration of 120 cells/uL. Five uL/well of cell solution was dispensed into a 1536-well assay plates (Greiner, solid white medium-binding plates) with Aurora Discovery BioRAPTR Flying Reagent Dispenser (FRD; Beckton-Dickenson). Cells were pre-incubated at 37 degree Celsius, 5% CO2 for four hours. Compound and control solutions (23nL) were then transferred to the assay plate using the Kalypsys 1536-pin tool. Assay plates were re- incubated at 37 degree Celsius, 5% CO2. After 24 or 48 hours, five uL of CellTiter Glo detection reagent was added. Luminescence signal was read with Perkin Elmer ViewLux plate reader after 30 min room temperature incubation.

**Q.** For `Cc1csc(CNc2ncnc3ccc(-c4ccc(C(C)O)o4)cc23)n1` (stereo not given), which Potency is on record?
**A.** inactive

**Q.** For `Cc1csc(CNc2ncnc3ccc(-c4ccc5c(c4)OCO5)cc23)c1`, which Potency is on record?
**A.** inactive

**Q.** With `CCOC(=O)c1ccc(-c2ccc3ncnc(NCc4cccs4)c3c2)o1` as the compound, how does the Potency read?
**A.** inactive

**Q.** For `c1c[nH]c(CNc2ncnc3ccc(-c4ccoc4)cc23)n1`, which Potency is on record?
**A.** inactive

**Q.** With `NCCNc1ncnc2ccc(-c3ccc4c(c3)OCO4)cc12` as the compound, how does the Potency read?
**A.** inactive

**Q.** Which Potency does the source give for `Fc1cccc(CNc2ncnc3ccc(-c4cccnc4)cc23)c1` here?
**A.** inactive

**Q.** For `Cn1ccc2cc(-c3ccc4ncnc(NCc5cccs5)c4c3)ccc21`, which Potency is on record?
**A.** inactive

**Q.** Which Potency does the source give for `Clc1cccc(-c2ccc3ncnc(NCc4cccnc4)c3c2)c1` here?
**A.** inactive

**Q.** With `Cc1csc(CNc2ncnc3ccc(-c4ccoc4)cc23)c1` as the compound, how does the Potency read?
**A.** inactive

**Q.** For `Clc1ccccc1-c1ccc2ncnc(NCc3ccc4c(c3)OCO4)c2c1`, which Potency is on record?
**A.** inactive

**Q.** With `CC(O)c1ccc(-c2ccc3ncnc(NCCc4cnc[nH]4)c3c2)o1` (stereo not given) as the compound, how does the Potency read?
**A.** inactive

**Q.** With `c1nc(NCC2CCCCC2)c2cc(-c3ccc4c(c3)OCO4)ccc2n1` as the compound, how does the Potency read?
**A.** inactive

**Q.** For `c1csc(CNc2ncnc3ccc(-c4ccc5c(c4)OCO5)cc23)c1`, which Potency is on record?
**A.** inactive

**Q.** Which Potency does the source give for `CN(CCc1ccco1)c1ncnc2ccc(-c3ccc4c(c3)OCO4)cc12` here?
**A.** inactive

**Q.** For `CCNC(=O)c1ccc(-c2ccc3ncnc(NCc4ccc(C)o4)c3c2)o1`, which Potency is on record?
**A.** inactive

**Q.** For `C[C@@H](O)c1ccc(-c2ccc3ncnc(NCc4cccs4)c3c2)o1`, which Potency is on record?
**A.** inactive

**Q.** Which Potency does the source give for `COc1cccc(-c2ccc3ncnc(NCc4cccc(F)c4)c3c2)c1` here?
**A.** inactive

**Q.** For `Cc1occc1-c1ccc2ncnc(NCc3ncc[nH]3)c2c1`, which Potency is on record?
**A.** inactive

**Q.** For `CN(C)CCNc1ncnc2ccc(-c3ccc4c(c3)OCO4)cc12`, which Potency is on record?
**A.** inactive

**Q.** Which Potency does the source give for `CCN1/C(=C/C(C)=O)Sc2ccc(OC)cc21` here?
**A.** inactive

**Q.** With `CC(O)c1ccc(-c2ccc3ncnc(N4CCOCC4)c3c2)o1` (stereo not given) as the compound, how does the Potency read?
**A.** inactive

**Q.** For `Cc1csc(CNc2ncnc3ccc(-c4ccc5c(c4)OCO5)cc23)n1`, which Potency is on record?
**A.** inactive

**Q.** For `CN(C)CCCNc1ncnc2ccc(-c3ccc4c(c3)OCO4)cc12`, which Potency is on record?
**A.** inactive

**Q.** Which Potency does the source give for `CC(=O)c1ccc(-c2ccc3ncnc(NCc4ccc(C)o4)c3c2)o1` here?
**A.** inactive

**Q.** For `CCOC(=O)c1ccc(-c2ccc3ncnc(NCc4ccc(C)o4)c3c2)o1`, which Potency is on record?
**A.** inactive

**Q.** For `Cc1nc(C)c(-c2ccc3ncnc(NCCc4cnc[nH]4)c3c2)s1`, which Potency is on record?
**A.** inactive

**Q.** With `Fc1cccc(CNc2ncnc3ccc(-c4ccccc4Cl)cc23)c1` as the compound, how does the Potency read?
**A.** inactive

**Q.** For `Cc1cccc(-c2ccc3ncnc(NCc4cc(C)cs4)c3c2)c1`, which Potency is on record?
**A.** inactive

**Q.** Which Potency does the source give for `Cc1occc1CNc1ncnc2ccc(-c3ccc4c(c3)OCO4)cc12` here?
**A.** inactive

**Q.** With `Cc1ccc(CNc2ncnc3cc(-c4ccc5c(c4)OCO5)ccc23)o1` as the compound, how does the Potency read?
**A.** inactive

**Q.** With `c1nc(N2CCOCC2)c2cc(-c3ccc4c(c3)OCO4)ccc2n1` as the compound, how does the Potency read?
**A.** inactive

**Q.** For `Cc1ccc(CNc2ncnc3ccc(-c4ccc5c(c4)OCO5)cc23)s1`, which Potency is on record?
**A.** inactive

**Q.** For `CCOC(=O)c1ccc(-c2ccc3ncnc(NCc4csc(C)n4)c3c2)o1`, which Potency is on record?
**A.** inactive

**Q.** Which Potency does the source give for `COc1cccc(-c2ccc3ncnc(NCc4cccc(C)c4)c3c2)c1` here?
**A.** inactive

**Q.** For `CC(C)(C)CNc1ncnc2ccc(-c3ccc4c(c3)OCO4)cc12`, which Potency is on record?
**A.** inactive

**Q.** For `Cc1ccsc1CN(C)c1ncnc2ccc(-c3ccc([C@@H](C)O)o3)cc12`, which Potency is on record?
**A.** inactive

**Q.** For `Cc1cccc(CNc2ncnc3ccc(-c4ccoc4)cc23)c1`, which Potency is on record?
**A.** inactive

**Q.** Which Potency does the source give for `Cc1csc(CNc2ncnc3ccc(-c4ccc(C(=O)O)o4)cc23)n1` here?
**A.** inactive

**Q.** For `COc1cccc(-c2ccc3ncnc(NCc4cc(C)cs4)c3c2)c1`, which Potency is on record?
**A.** inactive

**Q.** For `Cc1cccc(CNc2ncnc3ccc(-c4ccc5c(c4)OCO5)cc23)c1`, which Potency is on record?
**A.** inactive
